Screens from PubChem BioAssay.
Most compounds without a hit are left out; they make up all but 4% or so of the library.
esBAF inh = blocks esBAF chromatin remodeling in mouse ES cells; Bmi1-luciferase knock-in reporter, 24 h; 100% = twice the neutral-well signal; reporter increase, % at 12.5 µM; 2% of 350,000 active; in the data active = activation above about 40%; inconclusive = no clear call, values can overlap the other calls;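 note: 0% = median of the plate's neutral control wells and 100% = double that signal; a rise in the Bmi1 reporter signal indicates esBAF inhibition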
Wnt act = activators of Wnt/beta-catenin signaling; Wnt/beta-catenin reporter cell assay, activator, plate reader; activation, % at 9.35 µM; 1.2% of 300,000 active; AID 743398; in the data active = activation above about 30%, passing the limit was not always enough; inconclusive = no clear call, values can overlap the other calls;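 note: 0% = neutral control wells and 100% = positive control wells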
Statin myotox sup = suppression of simvastatin myotoxicity; C2C12 myotubes + simvastatin, ATP luminescence, 48 h; scaled: DMSO 0, geranylgeraniol control 100; rescue of ATP level, % at 7.49 µM; 0.78% of 330,000 active; AID 602340;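 active = mean ATP rescue above about 67%, or every replicate alone reaching that limit, limit read from the data, passing the limit was not always enough; inconclusive = no clear call, values can overlap the other calls; inactive = mean under the limit and some replicate under it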;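 note: myotubes were challenged with 10 µM simvastatin during compound exposure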
MITF act = activators of MITF-driven TRPM1 promoter activity in SK-MEL-5 cells | SK-MEL-5 TRPM1-promoter luciferase, 24 h; % of positive control, neutral wells = 0 | activation, % at 12.5 µM | 0.75% of 300,000 active;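 active = mean activation of at least 80% with every replicate also reaching 80%; inconclusive = mean reaches 80% but some replicate falls short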;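 note: 0% = neutral control wells and 100% = parthenolide positive control wells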
EBV LMP1 NFkB = inhibitors of Epstein-Barr LMP1-induced NF-kappaB reporter; LMP1-induced NF-kappaB luciferase reporter cells, luminescence; inhibition, % at 12.5 µM; 0.69% of 350,000 active; AID 504558; in the data active = inhibition above about 41%; inconclusive = no clear call, values can overlap the other calls;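 note: 0% = neutral control wells and 100% = reference inhibitor control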
TRPM1 prom inh = reduces MITF-dependent TRPM1 promoter luciferase signal; SK-MEL-5 TRPM1 promoter luciferase, 24 h; inhibition, % at 12.5 µM; 0.83% of 330,000 active;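 active = mean inhibition across replicates of 60% or more, whatever share of single replicates reaches that level; inconclusive = some that reach 60%, reason not given; inactive = mean inhibition across replicates below 60%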
Numbers without * were called inactive; ? = inconclusive; nt = no result shown; ! = a repeat was not active.

SMILES	esBAF inh	Wnt act	Statin myotox sup	MITF act	EBV LMP1 NFkB	TRPM1 prom inh
CC(=O)COc1ccc2c(c1C)O/C(=C\c1ccco1)C2=O	61*	6	36	64	2	-69
Cc1cc(NC(=O)c2n[nH]c(=O)c3ccccc23)ccc1Br	nt	21	nt	nt	nt	nt
CCc1ccc(NC(=O)c2noc3c2CCc2ccccc2-3)cc1	29	33*	10	nt	-22	-48
Cc1noc(C)c1S(=O)(=O)Nc1ccc2c(c1)CC(=O)N([C@@H](C)CO)C[C@@H](C)[C@H](CN(C)Cc1ccc(Cl)c(Cl)c1)O2	-4	nt	19	nt	nt	nt
CSCCC(NC(=O)COc1ccccc1)C(=O)N1CCOCC1 (stereo unspecified)	-2	-1	23	6	-5	-5
COc1ccc(C(=O)Nc2ccc(N3CCN(C(=O)c4ccccc4C)CC3)cc2)cc1	nt	-1	nt	-18	51*	20
COc1ccc(CN(C)C[C@H]2OCCCC[C@@H](C)Oc3ccc(NC(=O)Nc4ccc(F)cc4)cc3C(=O)N([C@@H](C)CO)C[C@@H]2C)cc1	-2	nt	-519	nt	nt	nt
Cc1cc(Cl)c(S(=O)(=O)Nc2ccc3c(c2)OCO3)cc1OCC(N)=O	-5	-3	101*	-5	-4	6
CCOC(=O)C1(Cc2ccccc2)CCCN(C(=O)COc2ccccc2OC)C1 (stereo unspecified)	nt	39*	nt	nt	-24	nt
O=C(Oc1ccc(/C=N/NC(=O)c2ccccc2F)cc1)c1ccccc1	47*	13	-8	47	-28	-45
Cc1ccc(-c2cnc3c(c2)C(=O)N([C@@H](C)CO)C[C@H](C)[C@@H](CN(C)C(=O)CN(C)C)O3)cc1	3	nt	3	nt	nt	nt
Cc1ccc(NC(=O)c2ccc(CSc3ccccn3)cc2)cc1	50*	nt	-65	20	-11	-18
CCn1ncc(N(C)N)c(Cl)c1=O	4	-2	89*	4	-2	-2
O=C(CSc1nnc(COc2cccc3cccnc23)o1)N1CCN(C(=O)c2ccco2)CC1	2	-3	nt	nt	2	16
O=C(N/C(=C/c1ccc(Cl)cc1)c1nc2ccccc2[nH]1)c1ccco1	nt	4	nt	7	-29	-2
c1ccc(Nc2nnc(SCc3cccc4ccccc34)s2)cc1	18	-1	0	7	-39	-9
O=C1[C@H]2[C@@H](c3ccc(Cl)cc3)N3C(=O)N(c4cccc(Br)c4)C(=O)[C@@]3(Cc3ccc(Cl)cc3)[C@H]2C(=O)N1C1CCCCC1	-1	-10	14	-3	1	-6
CC(C)(C)n1ncc2c(=O)n(CC(=O)c3ccccc3)cnc21	19	nt	2	96*	-10	-91
CCN(CC)CCOC(=O)c1ccc([N+](=O)[O-])cc1	nt	-3	nt	-12	-8	15
O=C(C[C@@H]1CC[C@@H](NC(=O)Nc2ccccc2)[C@H](CO)O1)NCc1cccc(F)c1	1	nt	-7	nt	nt	nt
N/C(=N\OC(=O)c1cccs1)c1cccc([N+](=O)[O-])c1	75*	13	62	45	-39	-42
Cc1ccc(NC(=O)Nc2ccc3c(c2)CCC3)c(C)c1	7	2	8	23	1	-23
O=C(Cc1ccccc1)Nc1nc(=O)c2ccccc2s1	nt	nt	nt	14	-2	-14
COc1ccc(-c2nc3c(C)cc(Br)cn3c2Cc2ccccc2C(F)(F)F)cc1OC	nt	-5	nt	nt	nt	nt
Cc1ccc(C2=NN3C(=O)c4ccccc4C3C2)cc1 (stereo unspecified)	39	39*	-9	31	-42	-27
SMILES	esBAF inh	Wnt act	Statin myotox sup	MITF act	EBV LMP1 NFkB	TRPM1 prom inh
O=C(/C=C/Nc1ccccc1C(F)(F)F)c1ccco1	93*	16	6	12	-33	-10
Cc1ccc(/C=C2\CCC(C3CCCC3)C2=O)cc1 (stereo unspecified)	nt	13	nt	16	-21	-16
O=C(Cn1cccc1)N1CCN(c2ccc(F)cc2)CC1	-3	-4	8	nt	-2	nt
CC(=O)Nc1c(Br)cc2c(c1Br)C(=O)c1ccccc1-2	nt	4	nt	3	5	-3
C[C@@H]1CN([C@@H](C)CO)C(=O)CCCn2nncc2CO[C@@H]1CN(C)Cc1cccc(C(F)(F)F)c1	-4	nt	-7	nt	nt	nt
CC1CCc2nc(NC(=O)c3ccco3)sc2C1 (stereo unspecified)	nt	nt	nt	-31	60*	32
CCOc1ccccc1CN1CCC(CO)(CCOc2ccccc2)CC1	nt	-3	nt	5	-22	-8
C[C@H](CO)N1C[C@H](C)[C@@H](CN(C)S(=O)(=O)c2ccc(F)cc2)Oc2ccc(NS(=O)(=O)c3cn(C)cn3)cc2CC1=O	-4	nt	12	nt	nt	nt
N/C(=N\OC(=O)c1ccc(Cl)cc1)c1ccc(Cl)cc1	10	-1	-4	96*	-42	-94
Cn1cc(Cl)c(C(=O)N/N=C/c2ccc3c4c(cccc24)CC3)n1	63*	nt	5	77	nt	-77
CCc1nc(C)cn1S(=O)(=O)c1cc(Br)c(C)cc1OC	-10	nt	-2	nt	3	-6
CCN1CCN(Cc2ccc(NC(=O)c3ccc(C)c(NC(=O)C(=O)c4c[nH]c5ccccc45)c3)cc2C(F)(F)F)CC1	-86	-3	-16	-82	43*!	82*
CCc1ccc2cc(C)cnc2n1	-1	1	0	nt	nt	nt
N=c1c2c(n(Cc3ccc([N+](=O)[O-])cc3)c3c1CCC3)CCCC2	nt	0	nt	-3	7	6
CS(=O)(=O)c1ccc(Sc2nc3ccccc3s2)c([N+](=O)[O-])c1	nt	nt	nt	-38	56*	39
O=C(NCC[C@@H]1CC[C@@H](NC(=O)C2CC2)[C@H](CO)O1)c1cnccn1	-2	nt	3	nt	nt	nt
Oc1ccccc1OCc1nc2ccccc2s1	41*	nt	6	74	-7	-74
O=c1c2c3c(sc2nc(NCCO)n1CCc1ccccc1)CCCCC3	1	-6	-46	-12	-2	12
O=C(Nc1ccncc1)c1ccc2ncsc2c1	71*	-2	-1	29	-4	-26
O=C(NCCc1ccc(Cl)cc1)c1ccc2nc(N3CCOCC3)sc2c1	2	0	nt	-3	-4	1
Oc1ccc(N=Nc2ccccc2C(F)(F)F)c2cccnc12	-64	-9	-16	-73	72*	73*
O=C1c2ccccc2C(=O)N1OCCOCCOCCBr	-15	nt	8	-1	-11	4
Cc1cc(/C=C2/NC(=O)N(c3ccccc3)C2=O)c(C)n1-c1cccnc1	71*	37*	-1	50	-31	-53
Cc1ccc(OCC(=O)Nc2cccnc2Cl)cc1C	6	10	-5	87*	4	-90
O=C(O)c1ccc(-n2ncc3c2/C(=C\c2cccc([N+](=O)[O-])c2)CC3)cc1	92*	2	-8	113*	-11	-110
